Screens deposited in PubChem BioAssay by National Center for Advancing Translational Sciences (NCATS).
Only some compounds are listed: those with a hit (about 17% of all), similar ones and a draw of the others.
ClpP mod = qHTS Assay for Activators of ClpP; purified B. subtilis ClpP, FRET peptide cleavage, 20 min; AID 651965, 2013; Potency, µM (series often up to 57.5 µM), without a hit: at the top dose activity change, negative = active; 1.9% of 340,000 active; active = well fitted falling curve with a large enough effect; inconclusive = small, poorly fitted or top-dose-only effect; inactive = no such curve, though single readings can be large or run the other way; also: the source files actives as falling curves though it sought activators and does not explain the sign; nearly all actives have a fitted effect of over 65% in size
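FRET quenching reversal measured ClpP activation: 10 microg/mL B. subtilis ClpP at pH 8 with the FRET-FV decapeptide, read at 430 nm after 320 nm excitation. The 20-min minus 0-min signal was scaled between DMSO/no-enzyme wells and ADEP (5.8 microM final).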
DT40 TDP1 CPT = DT40-hTDP1 cell growth loss with CPT; chicken DT40 Tdp1-/-;hTDP1 cells + 20 nM CPT, ATP luminescence, 48 h; Potency, µM (titrated, usually from 46.2 µM), inactives show at the highest dose activity change, negative = growth inhibition, most hits filed as inhibitors; 12% of 420,000 active; AID 686979; also: % is scaled to controls: 0 for no effect and ±100 for the full control effect; nearly all actives have a fitted effect of over 55% in size
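Chicken DT40 Tdp1-/- cells stably complemented with human TDP1 were seeded at 400 cells/well in medium containing 20 nM camptothecin, exposed to pin-transferred compounds, and grown at 37 °C for at least 48 hr. Viability was read as ATP luminescence.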
DT40 TDP1 no CPT = qHTS for Inhibitors of human tyrosyl-DNA phosphodiesterase 1 (TDP1): qHTS in cells in absence of CPT. DT40 Tdp1-/- hTDP1 cells, no CPT, ATP luminescence, 48 h. Potency, µM (top dose mostly 46.2 µM), inactives show top-dose activity change, negative = growth inhibition, usual class: inhibitors. 15% of 420,000 active; also: % is scaled to controls: 0 for no effect and ±100 for the full control effect; nearly all actives have a fitted effect of over 55% in size
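Growth of hTDP1-complemented DT40 Tdp1-knockout cells is measured by ATP luminescence after at least 48 hr compound exposure at 37 °C, with DMSO substituting for the 20 nM CPT used in the parallel screen.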
TDP1 inh = inhibitors of human tyrosyl-DNA phosphodiesterase TDP1 | Q9NUW8 | recombinant TDP1, AlphaScreen DNA substrate cleavage | Potency, µM (highest dose often 130 µM), for the others: at the highest dose activity change, negative = inhibition, most hits filed as inhibitors | 0.28% of 350,000 active; also: % is scaled to controls: 0 for no effect and ±100 for the full control effect; nearly all actives have a fitted effect of over 40% in size
Target sequence (Q9NUW8 whole entry, looked up): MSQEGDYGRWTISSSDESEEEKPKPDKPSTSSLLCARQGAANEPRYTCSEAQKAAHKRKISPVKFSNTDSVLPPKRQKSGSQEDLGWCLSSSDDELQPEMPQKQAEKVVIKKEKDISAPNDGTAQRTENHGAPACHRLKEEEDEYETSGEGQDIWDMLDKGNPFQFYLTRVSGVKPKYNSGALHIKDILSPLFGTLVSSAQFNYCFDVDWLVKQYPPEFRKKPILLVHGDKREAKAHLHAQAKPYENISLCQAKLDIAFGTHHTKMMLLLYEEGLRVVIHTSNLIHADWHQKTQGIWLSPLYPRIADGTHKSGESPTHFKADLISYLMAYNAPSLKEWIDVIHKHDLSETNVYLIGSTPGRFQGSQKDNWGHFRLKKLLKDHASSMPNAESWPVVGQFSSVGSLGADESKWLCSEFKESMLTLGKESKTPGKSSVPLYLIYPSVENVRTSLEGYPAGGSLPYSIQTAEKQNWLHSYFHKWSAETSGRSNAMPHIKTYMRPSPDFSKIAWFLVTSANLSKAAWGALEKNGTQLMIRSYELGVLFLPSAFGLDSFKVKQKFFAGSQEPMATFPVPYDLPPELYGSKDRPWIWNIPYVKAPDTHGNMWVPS
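Here, a 5' biotin and 3' phosphotyrosine-FITC DNA oligonucleotide reports Tdp1 activity: intact substrate bridges AlphaScreen beads, while cleavage leaves a 3' phosphate and drops signal. All incubations at room temperature.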
An asterisk follows results filed as active; ? = inconclusive; nt = no result given; ! = not confirmed by another sample; [ ] = remark or other dose. Unless noted, calls follow the shape of the dose curve; as a rule, active = well fitted curve in the direction sought with a large enough effect; inconclusive = small, poorly fitted or top-dose-only effect, or another doubt; inactive = no such curve, though single readings can be large; an effect the other way counts as inactive or inconclusive. Potency is read from the fitted curve at half-maximal effect.

SMILES | ClpP mod | DT40 TDP1 CPT | DT40 TDP1 no CPT | TDP1 inh
Cc1oc(-c2cccc(Cl)c2)nc1CSCC(=O)O | -6.7% | 16.4µM*! | 29.1µM*! | 7.8%
Cc1ccc(S(=O)(=O)N(CC(=O)Nc2cccnc2)c2cccc([N+](=O)[O-])c2)cc1 | -1.8% | ? | 11.6µM* | 5.6%
COc1ccc(OC)c(C2=NOC(C(=O)N3CCN(c4ccccc4)CC3)C2)c1 (stereo not given) | ? | ? | ? | 3.9%
Cc1ccc(NC(=O)C2CCCN(c3nnc(C)c4c(C)n(-c5ccccc5)nc34)C2)c(Cl)c1 (stereo not given) | -27.3% | 4.11µM* | 3.26µM* | 0.0%
C[C@H]1CCC[C@@]2(O[C@H](CCO)C[C@H](O)[C@H]2O)O1 | -1.8% | -6.7% | 2.6% | nt
COc1cc(-c2nnc(SCc3ccccc3Cl)o2)cc(OC)c1OC | -5.8% | ? | ? | 1.1%
Cc1c(C(=O)NCc2cccc(Cl)c2)sc(=O)n1Cc1ccc(C(=O)N(C)C)cc1 | 2.0% | 16.4µM* | ? | nt
O=C(CC1C(=O)NCCN1Cc1cccc(C(F)(F)F)c1)NC1CCCCCC1 (stereo not given) | -4.1% | -4.3% | ? | 3.7%
CN1CCN(c2nc3cc(C(F)(F)F)ccc3n3cccc23)CC1 | -19.6% | ? | 20.6µM* | 8.0%[56.1 µM]
CCOc1cc(CNCC(C)C)cc(Cl)c1OCc1ccccc1 | -2.1% | ? | 20.6µM* | 4.8%
Cc1ccc(C(c2nnnn2CCc2ccccc2)N2CCC(C)CC2)cc1 (stereo not given) | -0.2% | ? | 16.4µM* | -2.5%
CC(=O)Nc1ccc(N=C(C2=C(O)c3ccccc3C2=O)c2ccccc2)cc1 | 1.4% | 3.26µM* | ? | 7.7%
Cc1ccc(NC(=O)C2CCN(S(=O)(=O)c3cccs3)CC2)cc1C | -3.8% | -19.7% | ? | 4.0%
CCOc1ccc(C(=O)N(Cc2ccc(C(C)C)cc2)Cc2ccco2)cc1 | 0.4% | ? | 20.6µM* | -2.3%
Cc1nnc(NC(=O)C2CCN(c3nnnn3-c3ccccc3)CC2)s1 | 1.2% | ? | -12.9% | -2.9%
COc1ccc(NC(=O)CNC(=O)C2CCCCC2)cc1OC | -2.4% | -18.3% | ? | 0.0%
Cc1nc(OCc2ccccc2)c2ccccc2n1 | 1.4% | ? | ? | 1.1%
C[C@@H](CSc1ccc(Br)cc1)CN1CC[C@H](C(C)(C)C)CCC1=O | 0.1% | ? | ? | -9.6%
CCN1CCN(C(=O)C2COc3ccccc3O2)CC1 (stereo not given) | -3.4% | 0.4% | 17.5% | 2.2%
CCCN1C(C(=O)c2ccccc2)=C(OC(=O)COc2ccc(C)cc2)c2ccccc2S1(=O)=O | 1.5% | 4.11µM* | 5.17µM* | 6.1%
COc1ccc2c(c1)C(=NNc1ccc(C(=O)O)cc1)c1cc(OC)ccc1-2 | 1.0% | ? | 23.1µM* | nt
N#CC1=C(Nc2ccccc2Cl)SC2(CCCC2)NC1=O | -2.1% | 16.4µM* | 18.4µM* | nt
N#Cc1ccccc1NC1=CC(=O)CCC1 | -4.0% | -11.7% | -5.4% | -1.0%
COC(=O)c1cc(S(=O)(=O)N2CCCC2=O)c(Cl)cc1Cl | 1.8% | 1.6% | -4.4% | nt
COc1ccc(N=C2NC(=O)/C(=C/c3ccco3)S2)cc1 | -1.4% | ? | ? | 0.6%
SMILES | ClpP mod | DT40 TDP1 CPT | DT40 TDP1 no CPT | TDP1 inh
O=C(Nc1nc(-c2ccccn2)cs1)c1ncc(Cl)c(Cl)c1Cl | -2.6% | -104.6% | 3.26µM* | 9.5%
CCC(=O)N(CCc1ccccc1)Cc1cc2ccc(OC)cc2[nH]c1=O | 4.3% | 2.9% | ? | nt
COc1ccc(NC(=O)c2cccc(NC(=O)c3ccccc3)c2)cc1 | -9.3% | -35.1% | ? | nt
Cc1csc2nc(CNS(=O)(=O)c3ccc(-c4ccccc4)cc3)cn12 | -8.2% | ? | 18.4µM* | 2.6%
Cc1ccc(CN2CCC(C)(Oc3cccc(Cl)c3)C2)cc1 (stereo not given) | 0.5% | 29.1µM* | ? | nt
COc1ccc(Br)cc1C1NC(c2ccc3c(c2)OCO3)=CC(c2cc(Cl)ccc2O)N1 (stereo not given) | nt | nt | nt | 3.5%
CCN(CC(=O)Nc1ccc(OC)cc1)C(=O)C1CCN(C(=O)c2ccc(Cl)cc2)CC1 | -3.4% | 7.5% | 5.8% | 1.2%
Cc1ccsc1C(=O)N1CC(=O)Nc2ccccc21 | -1.5% | ? | 23.1µM* | -2.0%
CCN(CC)S(=O)(=O)c1ccc2c(c1)c(=O)c(C(=O)NCc1ccco1)cn2C | 0.0% | ? | ? | -0.6%
Cc1ccc(C(=O)OCN2C(=O)c3ccccc3C2=O)c(O)c1 | 60.7% | 6.9% | 3.5% | 4.0%[56.1 µM]
COC(=O)[C@@H]1C[C@H]1[C@@H](NS(=O)(=O)c1ccc(-c2ccccc2)cc1)c1ccccc1 | nt | nt | nt | 4.5%
Cc1ccc(NC(=O)COC(=O)C2(C)CC2(Cl)Cl)cc1S(=O)(=O)N1CCOCC1 (stereo not given) | 0.5% | 20.6µM* | 23.1µM* | 0.5%
COc1ccc(CCC(=O)Nc2cccc(S(=O)(=O)N3CCCCCC3)c2)cc1OC | -1.4% | ? | 14.6µM* | 3.1%[56.1 µM]
Cc1cccc(-n2ccnc2SCC(=O)Nc2nccs2)c1C | -12.4% | ? | 16.4µM* | 2.0%
CCCCn1c(SCC(=O)N2CCC(C)CC2)nc2ccsc2c1=O | -2.5% | ? | 14.6µM* | 5.7%
Cc1ccc(Cn2c(=N)c(C(=O)NCc3ccco3)cc3c(=O)n4ccccc4nc32)cc1 | ? | 11.2µM* | 11.2µM* | 2.5%
COc1ccc(C(=O)N2N=C(c3cccs3)CC2c2ccccc2O)cc1 (stereo not given) | nt | -4.5% | 13µM* | 3.1%
COc1ccccc1C(=O)Nc1ccc(CN2CCCCC2)cc1 | 2.0% | 19.6% | -7.8% | -2.0%
CCc1cccc(CC)c1NS(=O)(=O)c1ccc2c(c1)CCN2C(=O)C1CC1 | 1.4% | ? | -27.9% | -4.7%
Cc1ccc(S(=O)(=O)N2CCSC2C(=O)O)cc1 (stereo not given) | 3.6% | 2.7% | 1.7% | 2.6%
CC(C)Oc1ccc(CNC(=O)CCCn2c(=O)c3cccn3c3cccnc32)cc1 | 4.0% | 25.9µM* | 16.4µM* | 5.1%
Cc1nc2ccc(NS(=O)(=O)c3ccc(Br)cc3)cc2s1 | -0.2% | 13µM* | 5.17µM* | 0.0%
Cc1nn(-c2ccccc2)c2c1C(O)CC(C)(C)C2 (stereo not given) | -2.8% | 5.4% | 3.4% | nt
CC(=O)N1CCN(Cc2cc(=O)oc3cc(C)cc(C)c23)CC1 | -5.5% | -1.7% | -15.1% | nt
CCOc1ccc(NC(=S)N2CCC(NC(=O)c3ccccc3C)CC2)cc1 | nt | -1.4% | -16.2% | 11.2%
COc1cccc(/C=N/NC(=O)c2ccncc2)c1OC(=O)c1ccc(Br)cc1 | -0.1% | ? | ? | 4.5%
